Assay outcomes deposited in PubChem BioAssay by several laboratories.
An excerpt weighted towards active compounds, which were near 1.9% of everything screened.
Ba/F3 V617F tox: loss of viability in JAK2V617F-driven Ba/F3 cells; Ba/F3 EpoR-JAK2V617F viability, ATP luminescence; 1.1% of 220,000 active; inhibition, % at 5.6 µM;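 active = inhibition above the campaign mean plus 3 SD over all tested compounds, cut at about 24% in these data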;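 also: cytokine-independent growth of Ba/F3 cells driven by EpoR plus mutant JAK2; 0% = DMSO-treated cells and 100% = JAK inhibitor I control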
KLF5 inh: kruppel-like factor 5 inhibition. 0.23% of 290,000 active. inhibition, % at 5 µM. DLD-1 KLF5 promoter-luciferase reporter, luminescence;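 active = inhibition above a per-plate limit of that plate's mean compound inhibition plus 3 SD, cut at about 60% in these data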;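 also: 0% = DMSO wells and 100% = LY294002 at 200 µM; higher means less KLF5 promoter-driven luciferase light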
APP transl inh: APP translation inhibition; SH-SY5Y APP 5'UTR-luciferase reporter, luminescence; 0.82% of 190,000 active; inhibition, % at 2 µM;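 active = inhibition above a set limit, derived from the sample mean plus 3 SD, cut at about 45% in these data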
IEC-6 tox-1: IEC-6 cytotoxicity, counter-screen for KLF5 inhibitors. luminescence viability. inhibition, % at 5 µM. 0.78% of 290,000 active. AID 1825;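 also: 0% = plate median of test compound wells and 100% = cytotoxic reference compound wells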
BaF3 parental: parental Ba/F3 viability inhibition as JAK2V617F counter-screen; CellTiter-Glo ATP luminescence; AID 1486; 1.1% of 220,000 active; inhibition, % at 5.6 µM;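 active = inhibition above a per-campaign cutoff, the mean inhibition of all tested compounds plus 3 SD, cut at about 27% in these data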;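 also: 0% = DMSO wells and 100% = JAK Inhibitor I control wells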
BaF3 tox 2: parental Ba/F3 viability inhibition for JAK2V617F counter-screen. shares compounds with Ba/F3 V617F tox. CellTiter-Glo luminescence; cells kept alive by added IL-3. inhibition, % at 5.6 µM. 31% of 580 active. AID 1520;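 active = cell growth inhibition above the hit limit set in the earlier mutant JAK2 cell screen, cut at about 27% in these data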;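 also: plate controls were DMSO-treated cells for no effect and JAK Inhibitor I control wells for full effect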
JAK2V617F conf: confirmation: loss of viability in JAK2V617F-dependent Ba/F3 cells; shares compounds with Ba/F3 V617F tox; Ba/F3 EpoR-JAK2V617F viability, CellTiter-Glo luminescence; inhibition, % at 5.6 µM; 66% of 580 active; AID 1521;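 active = mean inhibition above the hit cutoff derived in the earlier primary screen, cut at about 25% in these data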;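 also: 0% = DMSO-treated cells and 100% = JAK inhibitor I control wells; higher means lower luminescence from reduced cell ATP and viability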
KLF5 confirm: confirmation of KLF5 inhibitors | AID 1834 | DLD-1 KLF5 promoter firefly luciferase reporter, luminescence | 79% of 610 active | inhibition, % at 4 µM | shares compounds with KLF5 inh;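 active = inhibition above a set limit taken from the earlier primary screen, cut at about 63% in these data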;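 also: 0% = DMSO wells and 100% = LY294002 at 200 µM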
IEC-6 tox-2: kills rat IEC-6 cells in KLF5 counter-screen; inhibition, % at 4 µM; IEC-6 rat intestinal cells, viability luminescence; shares compounds with KLF5 inh; 56% of 610 active; in the data active = inhibition above about 23%;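 also: cells exposed to compounds for 48 hours before viability read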
IEC-6 tox confirm: confirmation of cytotoxic compounds in rat IEC-6 intestinal epithelial cells. inhibition, % at 5 µM. shares compounds with IEC-6 tox-1. 63% of 1,900 active. IEC-6 rat intestinal epithelial viability, luminescence;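 also: 0% = vehicle and 100% = reference cytotoxic drug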
Numbers without * were called inactive; nt = no result shown. Rule as the data show it, unless noted: active = inhibition above about 22%; inactive = the rest.

SMILES	Ba/F3 V617F tox	KLF5 inh	APP transl inh	IEC-6 tox-1	BaF3 parental	KLF5 confirm	IEC-6 tox-2	others
Cn1c(=O)c(C(=O)NCC2CCCO2)c(O)c2ccccc21 (stereo not given)	-4	-34	-20	12	1	nt	nt
COc1cccc(N2CCN(C(=O)c3ccc(CS(=O)c4ccc(C)cc4)o3)CC2)c1 (stereo not given)	nt	74*	nt	85*	nt	92*	85*	IEC-6 tox confirm=59*
C/C(=N/NC(=O)CNC(=O)COc1cccc(C)c1)c1ccc(Cl)cc1	nt	-36	nt	-4	nt	nt	nt
Cc1cccc(Nc2nc(N)nc(CCl)n2)c1C	100*	-22	nt	102*	3	nt	nt	BaF3 tox 2=5;JAK2V617F conf=98*;IEC-6 tox confirm=1
NS(=O)(=O)c1ccc(N=Nc2ccc(O)c3ncccc23)cc1	nt	80*	nt	46*	nt	74*	3	IEC-6 tox confirm=4
CCOC(=O)c1cnn(-c2nc(-c3cccc(F)c3)cs2)c1C(F)(F)F	1	-9	5	2	11	nt	nt
COc1ccc(CCN(C)C2CCCN(S(=O)(=O)c3ccc(C)cc3)C2)cc1OC (stereo not given)	nt	-21	nt	-4	nt	nt	nt
CC(C)Oc1ccccc1C1CC(=O)Nc2cc3c(cc21)OCO3 (stereo not given)	73*	87*	92*	84*	75*	83*	64*
CC1=Nc2cc(C(=O)NCc3ccco3)ccc2Sc2ccc(C)cc21	84*	68*	96*	80*	80*	83*	62*
Cc1ccc(-c2cnn(-c3ccccc3)c2N)cc1	nt	-17	nt	10	nt	nt	nt
O=C(Nc1ccc(Cc2ccncc2)cc1)c1ccc([N+](=O)[O-])o1	nt	-22	nt	51*	nt	nt	nt	IEC-6 tox confirm=18
O=C(CCC(=O)N1CCOc2ccccc21)Nc1ccccc1Br	nt	10	nt	4	nt	nt	nt
O=c1cc(CSc2ccccc2)nc(-c2ccncc2)[nH]1	-3	-18	-14	-7	2	nt	nt
CCN(CC)c1ccc(NC(=O)c2cc(OC)cc(OC)c2)c(C)c1	78*	75*	92*	78*	78*	79*	60*	IEC-6 tox confirm=60*
COc1ccc(CCNCc2c(OC)ccc3ccccc23)cc1OC	nt	-24	nt	26*	nt	nt	nt	IEC-6 tox confirm=4
CN(C(=O)c1cc2c(=O)n3ccccc3nc2n1C)C1CCCCC1	nt	-158	nt	-1	nt	nt	nt
O=C(N/N=C/c1cc(Cl)ccc1O)c1cccnc1	nt	79*	nt	60*	nt	89*	16	IEC-6 tox confirm=29*
O=c1nccc(N/N=C/c2ccccc2O)[nH]1	nt	88*	nt	96*	nt	-4	11	IEC-6 tox confirm=16
Cn1cc([N+](=O)[O-])c(C(=O)Nc2cc(Oc3ccccc3)cc([N+](=O)[O-])c2)n1	26*	-10	97*	23*	2	nt	nt	BaF3 tox 2=32*;JAK2V617F conf=99*;IEC-6 tox confirm=19
CCOC(=O)c1[nH]c(C)c(C(=O)N2CCc3ccccc32)c1C	81*	77*	96*	92*	85*	80*	62*	IEC-6 tox confirm=55*
Cc1nc([N+](=O)[O-])c(Br)n1CC(=O)c1cccc([N+](=O)[O-])c1	1	-38	-7	-1	-5	nt	nt
Cc1noc(C)c1COc1ccccc1C(=O)NC1CCC(C)CC1 (stereo not given)	nt	13	nt	-4	nt	nt	nt
COc1ccc2c3c(cccc13)C(=O)N(O)C2=O	30*	22	10	63*	2	nt	nt	BaF3 tox 2=-2;JAK2V617F conf=18;IEC-6 tox confirm=33*
N#CC1=C(N)Oc2cc3ccccc3cc2C1c1cccnc1 (stereo not given)	30*	0	7	47*	25	nt	nt	BaF3 tox 2=31*;JAK2V617F conf=48*;IEC-6 tox confirm=44*
COc1ccccc1N1CCN(c2ccc3ccccc3n2)CC1	nt	-51	nt	6	nt	nt	nt
SMILES	Ba/F3 V617F tox	KLF5 inh	APP transl inh	IEC-6 tox-1	BaF3 parental	KLF5 confirm	IEC-6 tox-2	others
CC(C)c1ccc2c(c1)[C@H]1OCC[C@H]1[C@@H](c1cccs1)N2	41*	8	86*	26*	54*	nt	nt	IEC-6 tox confirm=66*
COC(=O)c1c(N)sc(C(=O)NCCc2ccccc2)c1C	nt	93*	nt	2	nt	85*	-2
COc1ccccc1OCC(=O)N/N=C/c1c(O)ccc2ccccc12	nt	67*	nt	4	nt	58	-6
COc1ccc(S(=O)(=O)N2CCCc3ccccc32)cc1OC	-1	-29	nt	4	1	nt	nt
O=c1c(Cl)c(Cl)cnn1Cc1nnc(-c2ccc(Cl)cc2)o1	34*	-3	77*	35*	-8	nt	nt	BaF3 tox 2=66*;JAK2V617F conf=81*;IEC-6 tox confirm=17
O=C(c1ccc2c(c1)C(=O)N(CCCO)C2=O)c1ccc2c(c1)C(=O)N(CCCO)C2=O	1	26	1	2	4	nt	nt
O=[N+]([O-])c1ccc(Sc2nnnn2-c2ccccc2)nc1	69*	-3	94*	38*	3	nt	nt	BaF3 tox 2=29*;JAK2V617F conf=100*;IEC-6 tox confirm=44*
O=C(NCCCN1CCOCC1)c1ccccc1NS(=O)(=O)c1cc([N+](=O)[O-])ccc1Cl	6	3	2	5	13	nt	nt
O=C1[C@H]2[C@@H](c3ccc(F)cc3)N3C(=O)N(c4ccc(Br)cc4)C(=O)[C@@]3(Cc3ccccc3)[C@H]2C(=O)N1C1CCCCC1	nt	-2	nt	6	nt	nt	nt
NC(=O)c1nc(-c2cccs2)nc2c1[nH]c(=O)n2-c1ccc(F)cc1	-2	-2	2	1	2	nt	nt
O=C1c2ccc3c4c(ccc(c24)C(=O)N1CCCCO)C(=O)N(CCCCO)C3=O	32*	10	28	29*	13	nt	nt	BaF3 tox 2=79*;JAK2V617F conf=91*;IEC-6 tox confirm=37*
Cc1oc2cc(O)cc(C)c2c(=O)c1-c1cnn(-c2ccccc2)c1	-2	-38	8	-2	4	nt	nt
Nc1ccc(C(=O)n2c3ccccc3c3ccccc32)cc1	68*	79*	94*	83*	73*	85*	60*	IEC-6 tox confirm=58*
CCc1ccc(C(=O)CSc2nc3cc(S(=O)(=O)N4CCOCC4)ccc3n2CC)cc1	-5	-10	1	3	2	nt	nt
CCCN1CCN(CC(=O)Nc2nnc(CC)s2)CC1	nt	-19	nt	-7	nt	nt	nt
CCC1CCCCN1C(=S)NC(=O)c1cccc([N+](=O)[O-])c1 (stereo not given)	nt	-11	nt	10	nt	nt	nt
COc1ccc2c(c1)sc(N)[n+]2Cc1cc(C)cc2cccnc12	82*	69*	95*	80*	79*	73*	61*	IEC-6 tox confirm=63*
CCCCCC(=O)N[C@@H](c1ccccc1)[C@@H](O)C(=O)O[C@H]1C[C@@]2(O)[C@@H](OC(=O)c3ccccc3)C3[C@](C)(C(=O)[C@H](OC(C)=O)C(=C1C)C2(C)C)[C@@H](O)C[C@H]1OC[C@@]31OC(C)=O (stereo not given in full)	nt	66*	nt	96*	nt	84*	88*	IEC-6 tox confirm=86*
COc1ccc(Cn2c(C3CC3)nc3ccc(NC(C)=O)cc3c2=O)cc1	-1	-99	-142	0	3	nt	nt
Cc1ccc(Cl)cc1NC(=S)NN	-4	-3	nt	7	4	nt	nt
Cn1cc(C(=O)N/N=C/c2ccc3c(c2)OCO3)c2ccccc21	48*	32	nt	53*	19	nt	nt	BaF3 tox 2=13;JAK2V617F conf=23;IEC-6 tox confirm=48*
